# Measurements from PubChem BioAssay (NCATS).
# Unmarked numbers belong to inactive results. Inconclusive results are not listed. The source made the active and inactive calls. Unless noted, calls follow the shape of the dose curve; as a rule, active = well fitted curve in the direction sought with a large enough effect; inconclusive = small, poorly fitted or top-dose-only effect, or another doubt; inactive = no such curve, though single readings can be large; an effect the other way counts as inactive or inconclusive.
# Tests used:
# [1] = target: Lysosomal acid glucosylceramidase (Homo sapiens) (UniProt P04062); assay: Glucocerebrosidase-p2 (AID 348; in the data active = potency below about 10 µM; also: potency is read from the fitted curve at half-maximal effect); details: purified GBA, blue fluorogenic substrate, 40 min
# Summary of the method: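 Normal human glucocerebrosidase (0.2 nM) with blue fluorogenic substrate (80 uM final) in citrate/phosphate pH 5.9 with 10mM sodium taurocholate, 0.01% tween-20; 40 min RT, NaOH/glycine stop; fluorescence Ex 365/Em 440; AC50 from a titration from 0.6 nM upwards.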
# [2] = AP1 Signaling Pathway (AID 357; active = well fitted curve in either direction with a large enough effect, not every such curve was filed as active;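 also: ME-180 reporter cells stimulated with EGF at its EC50 level; % is scaled to controls: 0 for no effect and ±100 for the full control effect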); details: ME-180 AP-1-bla reporter, EGF-induced, beta-lactamase ratio, 5 h; at 7.69 µM (top of the series) unless noted
# Summary of the method: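 In this screen, ME-180 cells in Opti-MEM with 0.5% dialyzed FBS received EC50 EGF and compound titrations for 5 h. AP-1 reporter beta-lactamase was detected via CCF4 ratio, giving AC50 for positive and negative modulators.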
# [3] = target: Cytochrome P450 1A2 (Homo sapiens) (UniProt P05177); assay: p450-cyp1a2 (AID 410; calls by dose curve; also: potency is read from the fitted curve at half-maximal effect;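 as to activity change, negative = inhibition: -100% = full effect of reference inhibitor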)
# Summary of the method: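 20nM CYP1A2, 100uM Luciferin-ME (=Km), 100mM KPO4; cpd 10 min RT; +NADPH regen, 60 min RT; stop/detect 20 min; luminescence. Normalized to furafylline 57 uM = full inhibition.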
# [4] = NFAT Signaling Pathway (AID 444; active = well fitted curve in either direction with a large enough effect, not every such curve was filed as active;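 also: carbachol stimulus at about its EC50 of 1 µM final; % is scaled to controls: 0 for no effect and ±100 for the full control effect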); details: Jurkat NFAT-bla M1, carbachol, beta-lactamase ratio, 5 h; at 7.69 µM (top of the series) unless noted
# Summary of the method: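 Jurkat cells carrying an NFAT-driven β-lactamase reporter and co-transfected muscarinic M1 receptor were treated with compound plus carbachol (1 uM final, an EC50 level) for 5 h at 37 °C. CCF4 loading followed for 1 h at RT; 460/530 nm ratio gave %activity.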
# [5] = Stat Signaling Pathway (AID 446; active = well fitted curve in either direction with a large enough effect, not every such curve was filed as active;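 also: ME-180 cervical cancer cells given 40 pM IL-6 alongside compound; SIE-controlled beta-lactamase reporter measured as 460/530 nm FRET emission ratio; % is scaled to controls: 0 for no effect and ±100 for the full control effect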); details: ME-180 SIE beta-lactamase reporter, IL-6 stimulated, 5 h; at 7.69 µM (top of the series) unless noted
# Summary of the method: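 Overnight-plated ME-180 cells bearing a STAT Inducible Element beta-lactamase reporter; 5 h co-exposure to compound and 40 pM IL-6; values normalized to 300 pM IL-6 and 125 nM JAK inhibitor controls.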
# [6] = target: Glucocorticoid receptor (Homo sapiens) (UniProt P04150); assay: GR-GFP Redistribution (AID 450;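 active = compounds whose dose series gives a full or clear partial fitted curve of increased nuclear translocation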; also: potency is read from the fitted curve at half-maximal effect); details: U2OS GR-GFP nuclear translocation, laser cytometry, 2 h
# [7] = target: Glucocorticoid receptor (Homo sapiens) (UniProt P04150); assay: GR-EFC Redistribution (AID 451; calls by dose curve; also: potency is read from the fitted curve at half-maximal effect); details: CHO-K1 GR-EFC translocation, beta-gal luminescence, 2 h
# Summary of the method: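 CHO-K1 cells stably expressing nuclear-localized β-gal enzyme acceptor and GR fused C-terminally to the enzyme donor fragment; ligand-driven nuclear translocation restores β-gal by complementation. Compounds titrated up to 46 uM final, 2 h at 37 °C; luminescence read.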
# [8] = target: Mitogen-activated protein kinase 10 (Mus musculus) (UniProt Q61831); assay: JNK3 AlphaScreen Assay (AID 530; active = well fitted curve in either direction with a large enough effect, not every such curve was filed as active;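 also: kinase came from lysate of stimulated human HepG2 cells; signal reports phosphorylation of biotinylated GST-cJun 1-79 at Ser73 with 10 µM ATP; % is scaled to controls: 0 for no effect and ±100 for the full control effect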)
# Summary of the method: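 Biotinylated GST-cJun(1-79) served as substrate for JNK3 in HepG2 lysates stimulated with IL-1beta and TNF-alpha. ATP was 10 uM final, pH 7.6. Ser73 phosphorylation was quantified by AlphaScreen (680 nm excitation).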
# [9] = target: Cytochrome P450 3A4 (Homo sapiens) (UniProt P08684); assay: qHTS Assay for Inhibitors and Substrates of Cytochrome P450 3A4 (AID 884); also: nearly all actives have a fitted effect of over 50% in size; also: potency is read from the fitted curve at half-maximal effect
# Summary of the method: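 Luminescent readout of luciferin produced by CYP3A4 (20 nM) dealkylation of Luciferin-PPXE, 25 uM (its KM). NADPH-driven reaction ran 60 min at RT after 10 min compound preincubation; data scaled to 57 uM ketoconazole as 100% inhibition.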
# [10] = target: Cytochrome P450 3A4 (Homo sapiens) (UniProt P08684); assay: qHTS Assay for Activators of Cytochrome P450 3A4 (AID 885); also: nearly all actives have a fitted effect of over 65% in size; also: potency is read from the fitted curve at half-maximal effect
# Summary of the method: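 Using 20nM recombinant human CYP3A4 in potassium phosphate (200mM), substrate Luciferin-PPXE at 25uM, luminescent luciferin detection followed a 60-min RT NADPH reaction; data scaled to 57 uM ketoconazole.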
# [11] = target: Ubiquitin carboxyl-terminal hydrolase 1 (Homo sapiens) (UniProt O94782); assay: Inhibitors of USP1/UAF1: Pilot qHTS (AID 504865);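 also: rhodamine fluorescence freed from ubiquitin-rhodamine substrate followed over time; top concentration of the series differs between compounds; % is scaled to controls: 0 for no effect and ±100 for the full control effect; nearly all actives have a fitted effect of over 35% in size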
# Summary of the method: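 USP1/UAF1 complex (1nM) preincubated with compound 15 min at room temperature, then Ub-Rho substrate (150nM final) added. Fluorescence read kinetically at 480/540 nm, 6 reads every 60 seconds. Buffer: 50mM HEPES pH 7.8, 0.5mM EDTA, 0.1 mg/ml BSA, 1mM TCEP, 0.01% Tween-20.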
# [12] = Primary qHTS for small molecule stabilizers of the endoplasmic reticulum resident proteome: Secreted ER Calcium Modulated Protein (SERCaMP) assay (AID 1508630); also: % is scaled to controls: 0 for no effect and ±100 for the full control effect
# Summary of the method: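 The SH-SY5Y reporter protocol was run at 3 concentrations up to 38.3 uM (primary) or 11 concentrations (follow-up): 16 h compound, 100 nM thapsigargin for 4 h, then extracellular luciferase luminescence.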
# [13] = target: 3',5'-cyclic-AMP phosphodiesterase 4B (Homo sapiens) (UniProt Q07343); assay: qHTS Assay for Inhibitors of PDE-IV (AID 607; active = well fitted activation curve with a large enough effect in the main read-out, with a control signal flat, not every such curve was filed as active; also: % of control where 0% means no effect)
# Summary of the method: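 Live HEK293 cells with a modified cyclic nucleotide-gated (CNG) channel report intracellular cAMP via membrane-potential dye fluorescence (ex 535/em 590 nm). Endogenous PDE-IV was targeted. Compounds were tested at up to 22.9 uM final; RO 20-1724 100 uM served as control.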
# [14] = target: Cytochrome P450 2C19 (Homo sapiens) (UniProt P33261); assay: qHTS Assay for Inhibitors and Substrates of Cytochrome P450 2C19 (AID 899); also: potency is read from the fitted curve at half-maximal effect; nearly all actives have a fitted effect of over 60% in size
# Summary of the method: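 NADPH-dependent conversion of Luciferin-H EGE (10uM, at KM) by 5nM enzyme in 50mM KPO4, 60 min at 37C following 10 min compound preincubation. Stopped with luciferin detection buffer; luminescence read after 20 min.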
# [15] = target: Dual specificity protein kinase CLK4 (Homo sapiens) (UniProt Q9HAZ1); assay: qHTS Assay for Inhibitors of CDC-like Kinase 4 (ADP-FP Assay) (AID 1795); also: % is scaled to controls: 0 for no effect and ±100 for the full control effect; nearly all actives have a fitted effect of over 60% in size
# Summary of the method: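 Recombinant human Clk4 (6.25 nM) phosphorylated RS repeat peptide (100 uM) with 1 uM ATP in Tris pH 7.5/MgCl2/EGTA/DTT/Triton buffer for one hour. ADP was quantified by Transcreener competitive fluorescence polarization against an ADP calibration curve.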
# [16] = Confirmation and Secondary Assay for Modulators of Hemoglobin Beta Chain Splicing at IVS2 654 locus (AID 910);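 also: per-well total GFP intensity by laser scanning cytometry after 2-day treatment; % of control where 0% means no effect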
# Summary of the method: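 HeLa cells stably carrying EGFP interrupted by mutant beta-globin IVS2-654 intron (CMV-driven) were treated with compound for 2 days at 37C; corrected splicing was scored as total peak GFP intensity per well (488 nm excitation, 500-520 nm emission).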
# [17] = Confirmation and Secondary Assay for Modulators of Hemoglobin Beta Chain Splicing at IVS2 705 locus (AID 930);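 also: HeLa cells stably expressing the EGFP-705 splicing reporter; GFP fluorescence per well restored by corrected splicing of the IVS2-705 intron in EGFP; % of control where 0% means no effect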
# Summary of the method: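 Per-well GFP, captured at 1 x 8 µm resolution with 488 nm excitation, served as the read-out for HeLa EGFP-705 cells incubated 2 days with test compound versus DMSO.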
# [18] = qHTS Assay for Identification of Small Molecule Agonists for Hypoxia Response Element Signaling Pathway (AID 914; active = well fitted activation curve with a large enough effect in the signal ratio, with a control signal flat, not every such curve was filed as active; the % refers to the signal ratio; also: % of control where 0% means no effect); details: ME-180 (cervical carcinoma) HRE-bla reporter, beta-lactamase ratio, CoCl2, 17 h; activation: hits give high values
# Summary of the method: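 In Opti-MEM containing 0.5% dialyzed FBS and 10 mM HEPES, ME-180 HRE-bla cells received a compound titration and EC50 CoCl2. They were incubated 17 hours, then CCF4-loaded 2.5 hours at room temperature before ratio reading.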
# Chain of Lysosomal acid glucosylceramidase (Homo sapiens) (P04062 whole entry, looked up): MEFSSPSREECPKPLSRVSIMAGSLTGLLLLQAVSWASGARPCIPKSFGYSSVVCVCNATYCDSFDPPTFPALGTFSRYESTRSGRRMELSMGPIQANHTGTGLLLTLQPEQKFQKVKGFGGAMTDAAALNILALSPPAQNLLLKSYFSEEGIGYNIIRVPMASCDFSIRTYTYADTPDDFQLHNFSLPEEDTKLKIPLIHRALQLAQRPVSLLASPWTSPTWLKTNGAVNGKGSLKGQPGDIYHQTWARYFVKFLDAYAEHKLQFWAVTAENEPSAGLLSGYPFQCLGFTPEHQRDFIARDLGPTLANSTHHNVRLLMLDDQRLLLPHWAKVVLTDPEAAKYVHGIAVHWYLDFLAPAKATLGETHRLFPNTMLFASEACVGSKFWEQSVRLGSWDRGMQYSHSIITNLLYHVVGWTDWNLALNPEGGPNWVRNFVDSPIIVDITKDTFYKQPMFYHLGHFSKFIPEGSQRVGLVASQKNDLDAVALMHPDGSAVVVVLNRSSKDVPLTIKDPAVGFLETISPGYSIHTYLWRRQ
# Chain of Cytochrome P450 1A2 (Homo sapiens) (P05177 whole entry, looked up): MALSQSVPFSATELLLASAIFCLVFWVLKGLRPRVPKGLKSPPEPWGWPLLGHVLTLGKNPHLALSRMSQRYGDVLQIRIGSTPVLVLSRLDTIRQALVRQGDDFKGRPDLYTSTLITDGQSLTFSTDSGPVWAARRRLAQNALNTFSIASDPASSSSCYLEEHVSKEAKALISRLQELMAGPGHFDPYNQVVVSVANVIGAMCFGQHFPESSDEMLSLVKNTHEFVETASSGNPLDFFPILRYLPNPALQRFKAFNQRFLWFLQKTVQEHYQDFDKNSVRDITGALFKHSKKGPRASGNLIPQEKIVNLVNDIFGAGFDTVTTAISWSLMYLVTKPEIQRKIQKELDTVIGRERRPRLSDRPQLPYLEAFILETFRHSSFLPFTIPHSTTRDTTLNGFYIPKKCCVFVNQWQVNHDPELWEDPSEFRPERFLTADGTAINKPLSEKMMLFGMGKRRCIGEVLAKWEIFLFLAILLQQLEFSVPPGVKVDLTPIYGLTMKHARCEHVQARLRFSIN
# Chain of 3',5'-cyclic-AMP phosphodiesterase 4B (Homo sapiens) (Q07343 whole entry, looked up): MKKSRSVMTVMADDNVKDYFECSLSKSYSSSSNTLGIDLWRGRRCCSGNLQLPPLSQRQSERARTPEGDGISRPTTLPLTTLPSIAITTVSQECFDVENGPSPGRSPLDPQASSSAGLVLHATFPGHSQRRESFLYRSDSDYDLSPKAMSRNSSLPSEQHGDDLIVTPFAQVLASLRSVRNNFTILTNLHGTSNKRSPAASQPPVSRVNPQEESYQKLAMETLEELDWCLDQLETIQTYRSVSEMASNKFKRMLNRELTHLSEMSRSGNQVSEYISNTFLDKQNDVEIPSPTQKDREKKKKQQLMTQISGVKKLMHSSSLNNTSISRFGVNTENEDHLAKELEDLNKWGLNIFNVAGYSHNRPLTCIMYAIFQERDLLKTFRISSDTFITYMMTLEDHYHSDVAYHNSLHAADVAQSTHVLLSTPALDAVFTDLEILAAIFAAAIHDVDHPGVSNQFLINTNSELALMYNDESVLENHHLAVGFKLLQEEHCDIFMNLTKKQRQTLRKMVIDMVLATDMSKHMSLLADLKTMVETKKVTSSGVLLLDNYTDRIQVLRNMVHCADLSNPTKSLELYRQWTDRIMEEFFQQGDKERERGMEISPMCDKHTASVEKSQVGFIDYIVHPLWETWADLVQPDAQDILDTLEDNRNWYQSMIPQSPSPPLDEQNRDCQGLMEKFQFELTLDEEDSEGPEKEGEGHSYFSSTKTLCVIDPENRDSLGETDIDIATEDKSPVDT
# Chain of Cytochrome P450 3A4 (Homo sapiens) (P08684 whole entry, looked up): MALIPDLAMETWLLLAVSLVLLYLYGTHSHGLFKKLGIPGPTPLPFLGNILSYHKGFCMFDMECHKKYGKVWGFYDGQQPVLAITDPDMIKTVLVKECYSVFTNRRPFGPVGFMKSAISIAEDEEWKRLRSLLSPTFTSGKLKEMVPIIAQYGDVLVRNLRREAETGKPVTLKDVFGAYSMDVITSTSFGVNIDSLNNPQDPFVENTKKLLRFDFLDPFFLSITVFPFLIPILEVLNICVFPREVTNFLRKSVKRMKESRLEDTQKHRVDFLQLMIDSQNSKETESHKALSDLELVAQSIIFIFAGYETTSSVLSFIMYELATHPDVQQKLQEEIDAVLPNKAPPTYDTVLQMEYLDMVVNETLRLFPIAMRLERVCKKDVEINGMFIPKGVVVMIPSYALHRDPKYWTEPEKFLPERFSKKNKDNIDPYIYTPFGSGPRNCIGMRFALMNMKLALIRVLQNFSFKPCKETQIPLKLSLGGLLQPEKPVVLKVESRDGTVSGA
# Chain of Ubiquitin carboxyl-terminal hydrolase 1 (Homo sapiens) (O94782 whole entry, looked up): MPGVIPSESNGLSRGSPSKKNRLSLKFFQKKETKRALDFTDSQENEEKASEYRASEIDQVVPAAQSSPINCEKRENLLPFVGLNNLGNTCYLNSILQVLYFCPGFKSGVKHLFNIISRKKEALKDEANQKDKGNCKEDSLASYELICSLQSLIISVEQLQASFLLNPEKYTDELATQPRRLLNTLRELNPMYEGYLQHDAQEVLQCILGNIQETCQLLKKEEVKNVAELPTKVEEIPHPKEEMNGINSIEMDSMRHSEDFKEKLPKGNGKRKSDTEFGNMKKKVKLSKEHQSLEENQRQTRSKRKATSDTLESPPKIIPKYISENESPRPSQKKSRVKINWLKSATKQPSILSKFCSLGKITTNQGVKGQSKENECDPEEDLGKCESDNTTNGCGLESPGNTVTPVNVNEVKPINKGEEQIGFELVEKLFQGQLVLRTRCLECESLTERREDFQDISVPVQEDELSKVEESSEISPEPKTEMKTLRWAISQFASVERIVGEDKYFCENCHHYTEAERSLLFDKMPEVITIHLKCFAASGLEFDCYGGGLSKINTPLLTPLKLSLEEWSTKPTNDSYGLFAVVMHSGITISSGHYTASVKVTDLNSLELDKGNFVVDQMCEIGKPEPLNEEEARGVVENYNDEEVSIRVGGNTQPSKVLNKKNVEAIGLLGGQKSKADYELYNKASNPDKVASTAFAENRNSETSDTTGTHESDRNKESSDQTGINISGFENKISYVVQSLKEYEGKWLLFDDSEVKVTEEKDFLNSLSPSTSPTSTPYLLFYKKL
# Chain of Glucocorticoid receptor (Homo sapiens) (P04150 whole entry, looked up, the tested form may be a part): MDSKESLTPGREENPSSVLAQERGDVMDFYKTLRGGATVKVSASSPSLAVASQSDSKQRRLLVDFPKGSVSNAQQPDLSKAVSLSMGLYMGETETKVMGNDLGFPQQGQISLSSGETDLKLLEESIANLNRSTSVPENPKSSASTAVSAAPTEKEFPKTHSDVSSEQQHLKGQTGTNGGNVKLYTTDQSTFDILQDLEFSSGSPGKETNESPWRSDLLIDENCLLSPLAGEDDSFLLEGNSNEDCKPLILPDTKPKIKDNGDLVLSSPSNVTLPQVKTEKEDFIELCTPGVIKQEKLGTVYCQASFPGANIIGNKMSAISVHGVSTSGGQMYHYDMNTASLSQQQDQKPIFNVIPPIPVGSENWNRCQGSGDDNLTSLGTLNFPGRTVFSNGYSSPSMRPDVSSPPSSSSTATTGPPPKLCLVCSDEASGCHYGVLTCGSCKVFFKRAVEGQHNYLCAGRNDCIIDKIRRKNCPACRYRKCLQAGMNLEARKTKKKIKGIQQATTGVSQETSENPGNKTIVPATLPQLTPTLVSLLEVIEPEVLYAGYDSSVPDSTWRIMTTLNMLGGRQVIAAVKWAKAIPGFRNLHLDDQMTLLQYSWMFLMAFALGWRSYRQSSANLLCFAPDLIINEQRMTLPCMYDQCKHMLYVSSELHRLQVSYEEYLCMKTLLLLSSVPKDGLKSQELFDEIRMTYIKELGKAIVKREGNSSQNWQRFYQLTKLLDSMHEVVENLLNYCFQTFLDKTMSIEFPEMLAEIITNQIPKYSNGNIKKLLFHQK
# Chain of Cytochrome P450 2C19 (Homo sapiens) (P33261 whole entry, looked up): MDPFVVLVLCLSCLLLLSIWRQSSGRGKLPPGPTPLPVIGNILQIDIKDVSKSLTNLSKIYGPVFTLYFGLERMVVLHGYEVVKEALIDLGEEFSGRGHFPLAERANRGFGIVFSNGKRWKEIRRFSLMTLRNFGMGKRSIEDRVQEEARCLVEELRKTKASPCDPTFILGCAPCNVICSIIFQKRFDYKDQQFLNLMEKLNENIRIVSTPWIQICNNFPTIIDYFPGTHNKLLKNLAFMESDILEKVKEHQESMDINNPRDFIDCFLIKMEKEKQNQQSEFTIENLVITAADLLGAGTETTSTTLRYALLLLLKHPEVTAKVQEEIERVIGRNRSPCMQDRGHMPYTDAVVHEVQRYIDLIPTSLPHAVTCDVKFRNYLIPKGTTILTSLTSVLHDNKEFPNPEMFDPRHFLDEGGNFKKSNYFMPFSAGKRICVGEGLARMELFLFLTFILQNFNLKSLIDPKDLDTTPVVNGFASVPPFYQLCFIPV
# Chain of Dual specificity protein kinase CLK4 (Homo sapiens) (Q9HAZ1 whole entry, looked up): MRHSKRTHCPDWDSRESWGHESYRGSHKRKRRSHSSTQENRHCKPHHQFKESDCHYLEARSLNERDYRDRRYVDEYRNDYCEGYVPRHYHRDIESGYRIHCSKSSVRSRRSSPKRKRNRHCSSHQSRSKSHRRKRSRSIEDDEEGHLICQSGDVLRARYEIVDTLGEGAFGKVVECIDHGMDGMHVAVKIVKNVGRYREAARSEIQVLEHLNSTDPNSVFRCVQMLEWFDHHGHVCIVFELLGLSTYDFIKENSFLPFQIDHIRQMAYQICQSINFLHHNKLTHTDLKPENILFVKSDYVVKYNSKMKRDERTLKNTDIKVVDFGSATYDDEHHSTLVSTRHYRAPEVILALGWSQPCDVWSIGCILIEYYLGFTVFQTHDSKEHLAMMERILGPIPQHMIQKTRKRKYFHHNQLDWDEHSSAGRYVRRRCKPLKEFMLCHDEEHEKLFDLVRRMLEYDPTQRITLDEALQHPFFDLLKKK
SMILES,Potency [1],"activity change, negative = inhibition [2]",Potency [3],"activity change, negative = inhibition [4]","activity, negative = inhibition [5]",Potency [6],Potency [7],Potency [8],Potency [9],Potency [10],Potency [11],outcome [12],Potency [13],Potency [14],Potency [15],Potency [16],outcome [17],activation [18]
COc1cccc(Cn2c(=O)c(-c3cccc(C#N)c3)nc3cnc(OC)nc32)c1,> 11.4 µM,-6.86%,10 µM (active),-8.15%,-4.38%,> 9.22 µM,> 46 µM,inactive,3.16 µM (active),inactive,inactive,inactive,–,–,–,–,–,–
Cc1cnc(CNc2cc(-c3ccccc3C)ncn2)cn1,> 11.4 µM,-5.18%,12.6 µM (active),14%,4.06%,> 46 µM,> 46 µM,inactive,inactive,3.16 µM (active),inactive,inactive,inactive,–,–,–,–,–
N#Cc1cccc(-c2nc(NCc3cccnc3)c3ccccc3n2)c1,> 11.4 µM,-20.1%,0.251 µM (active),28.2%,-21.4%,> 46 µM,> 46 µM,inactive,5.01 µM (active),inactive,inactive,inactive,–,–,–,–,–,–
COc1ccccc1-c1cc(Nc2ccc(F)cc2)ncn1,> 11.4 µM,–,2 µM (active),-14.1%,-19.9%,–,> 46 µM,inactive,–,–,–,inactive,–,7.94 µM (active),inactive,–,–,–
CN(Cc1ccco1)c1ccnc(-c2ccoc2)n1,> 11.4 µM,12%,12.6 µM (active),-2.04%,-14.2%,> 46 µM,> 46 µM,inactive,–,–,inactive,inactive,inactive,–,–,inactive,inactive,–
c1ccc(CNc2ncncc2-c2ccoc2)cc1,> 11.4 µM,9.24%,5.01 µM (active),17%,-8.66%,> 46 µM,> 46 µM,inactive,2 µM (active),inactive,inactive,inactive,inactive,–,–,–,–,1.1%
Cc1noc(C)c1-c1cncnc1NC1CC1,> 11.4 µM,12.1%,inactive,0.874%,-18.4%,> 46 µM,> 46 µM,inactive,7.94 µM (active),inactive,inactive,inactive,inactive,–,–,inactive,inactive,–
